Reference: PubChem BioAssay AID720650 (Broad Institute, 2013)
Values without a mark were called inactive. Activity calls are given as the source filed them. No rule for the calls is given here.

Test: Biochemical counterscreen for C difficile toxins, absence of UDPG, inhibitor dose response (AID 720650)
Conditions: series mostly up to 19.5 µM

Compound	AC50
COc1ccc(Cl)cc1NC(=O)CSc1nnc(-c2ccco2)o1	> 39 µM
Cc1cc(C)nc(NC(N)=NCCc2ccccc2)n1	> 39 µM
CN(C)CCCNC(=O)C[C@H]1CC[C@@H]2[C@@H](COc3ccc(NC(=O)c4ccc5c(c4)OCO5)cc3C(=O)N2C)O1	inactive
CNC(=O)C[C@H]1CC[C@@H]2[C@@H](COc3ccc(NC(=O)c4ccc(OC)cc4)cc3C(=O)N2C)O1	inactive
CCOC(=O)/C(=N/Nc1ccc(Br)cc1)N1CC(C)OC(C)C1 (centres undefined)	0.615 µM (active)
CCNC(=O)C[C@H]1CC[C@@H]2[C@H](COc3ccc(NC(=O)c4ccc5c(c4)OCO5)cc3C(=O)N2C)O1	> 42 µM
CCNC(=O)C[C@H]1CC[C@@H]2[C@H](COc3ccc(NC(C)=O)cc3C(=O)N2C)O1	inactive
Oc1ccc(/C=N/Nc2nc(N3CCCC3)nc(N3CCCC3)n2)cc1O	inactive
Cc1cc(C)c(C)c(S(=O)(=O)N2CCCCC2C(=O)O)c1C (centres undefined)	> 39 µM
CCC(CO)[n+]1c(C)cc(/C=C2\Sc3ccccc3N2Cc2ccccc2)cc1C (centres undefined)	3.4 µM (active)
O=C(Nc1nnc(C(F)(F)F)s1)c1ccc(Br)s1	8.05 µM (active)
CCNC(=O)C[C@H]1CC[C@@H]2[C@@H](COc3ccc(NC(=O)c4cccc(OC)c4)cc3C(=O)N2C)O1	> 39 µM
COc1cc2oc3ccc(C#Cc4ccccn4)cc3c(=O)c2cc1OC	inactive
CCOC(=O)c1ccc(-n2c(CCC(=O)O)ccc2-c2ccc(F)cc2)cc1	inactive
O=C(OCC(=O)N1CCCCC1)c1ccccc1SCC(=O)N1CCCCC1	inactive
C[C@@H]1CN([C@@H](C)CO)S(=O)(=O)c2ccc(-c3ccncc3)cc2O[C@@H]1CN(C)Cc1ccc(Oc2ccccc2)cc1	inactive
CC(C)(C)C(=O)C1=C(O)C(=O)N(c2ccccc2)C1c1ccccc1 (centres undefined)	> 39 µM
Cc1ccc(C2=NS(=O)(=O)N(C)C(C(=O)NCc3ccccc3)=C2)cc1	inactive
O=C(Nc1ccncc1)c1ccc(-c2ccccc2)cc1	inactive
Nc1ccc(N=Nc2ccc(O)cc2)c(N)n1	7.86 µM (active)

Compound	AC50
O=C(COc1ccc(/C=N/NC(=O)c2ccc(O)cc2)cc1)Nc1cccc([N+](=O)[O-])c1	inactive
Cc1c(O)ccc(NC(=O)/C=C/c2ccccc2)c1C	> 39 µM
CCc1[nH]c(=O)c(C#N)c2c1CCCC2	inactive
Nc1ccc(C(=O)c2ccc3c(c2)OCCO3)cc1N	11.9 µM (active)
CCOC(=O)[C@@H]1[C@H]2COc3ccc(Br)cc3[C@@H]2N2C(=O)N(c3cccc(F)c3)C(=O)[C@]12C	inactive
Fc1ccc(/C=C\c2nccc3c2[nH]c2ccccc23)cc1	inactive
N#CCCN(C(=O)COC(=O)c1cc(=O)c2ccccc2o1)c1ccccc1	inactive
COC(=O)Cc1ccc(NC(=S)NCc2ccc(OC)cc2)cc1	inactive
COc1cc2c(cc1O)CC[n+]1cc3c(OC)c(OC)ccc3cc1-2	> 39 µM
CC(=O)C1=CCC(c2ccc(C)cc2)N(S(=O)(=O)c2ccc(C)cc2)C1 (centres undefined)	> 39 µM
O=C(C[C@@H]1CC[C@@H]2[C@H](COC[C@H](O)CN2C(=O)c2ccccn2)O1)NC1CCC1	inactive
COc1ccc(CNC(=O)C2CCN(S(=O)(=O)c3c(C)noc3/C=C/N(C)C)CC2)cc1	inactive
Cc1cc(C(C)(C)C)cc(CN2CCN(S(=O)(=O)c3cccs3)CC2)c1O	inactive
COc1cc(/C=N/NC2=NCCCCC2)ccc1O	inactive
Cc1cc(N/N=C/c2ccc(O)cc2O)nc(N2CCOCC2)n1	> 39 µM
CCOc1ccc(/C=N/n2nnnc2N)cc1O	inactive
CCCCNC(=O)C1CCN(S(=O)(=O)c2c(C)noc2/C=C\c2ccc(OC)cc2)CC1	inactive
Cc1cc(C)c2sc(NNC(=O)C3COc4ccccc4O3)nc2c1 (centres undefined)	0.645 µM (active)
Oc1ccc(NC(=S)Nc2ccccc2)cc1	18.6 µM (active)
